Assay results published in the supplement of paper PMC12645437, “Orthogonal IMiD-Degron Pairs Induce Selective Protein Degradation in Cells” (ACS Chemical Biology, 2025).
Whole data set: some 8,300 sequences, median “log2 fold change of degron read counts, EGFP-low vs EGFP+ sorted cells (limma voom), compound-induced degradation” near -1.1, cut for the highest 2% near 3.2. This is one part of a sample in which the highest values are shown more often than they occur.

T1: CRBN, Q96SW2
T1 chain: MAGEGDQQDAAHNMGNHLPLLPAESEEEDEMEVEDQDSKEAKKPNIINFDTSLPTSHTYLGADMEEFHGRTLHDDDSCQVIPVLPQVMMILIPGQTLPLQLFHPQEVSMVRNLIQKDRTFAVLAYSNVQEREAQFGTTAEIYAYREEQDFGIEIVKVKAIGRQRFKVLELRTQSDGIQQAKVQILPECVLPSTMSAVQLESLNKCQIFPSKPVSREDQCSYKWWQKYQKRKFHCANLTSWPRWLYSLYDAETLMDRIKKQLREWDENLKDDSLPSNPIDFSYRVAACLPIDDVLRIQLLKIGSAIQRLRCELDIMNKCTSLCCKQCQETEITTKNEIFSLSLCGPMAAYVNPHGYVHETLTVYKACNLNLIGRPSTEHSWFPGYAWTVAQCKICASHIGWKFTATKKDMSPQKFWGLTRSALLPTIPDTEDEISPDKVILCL


Target: T1, CRBN, Q96SW2
Assay: log2 fold change of degron read counts, EGFP-low vs EGFP+ sorted cells (limma voom), compound-induced degradation; higher = more compound-induced degradation of the degron-EGFP fusion; degrons are variants of IKZF1/3 zinc finger 2; compound dose not given here
Details: Jurkat, 18 h
[1] = compound: compound 19 (5-tert-butyl-thalidomide)
[2] = compound: compound 22 (5-morpholino-thalidomide)
[3] = compound: compound 33 (diphenyl IMiD analogue)
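Further: pooled lentiviral library of zinc finger degron-EGFP fusions in mCherry-positive Jurkat cells, FACS-sorted after compound exposure, with degron abundance counted by next-generation sequencing.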

Row | Sequence | log2 fold change of degron read counts [1] | log2 fold change of degron read counts [2] | log2 fold change of degron read counts [3] | log2 fold change of degron read counts (compound: thalidomide)
1 | FCCEICGRVFTQKGNLLRHIKL [46F_47C_49E_50I_52G_53R_54V_55F_67L_, Q9UKT9] | -1.06 | -1.44 | -0.0327 | -0.334
2 | FVCEICGASFTQKGNLLRHIKL [46F_47V_49E_50I_52G_53A_54S_55F_67L_, Q9UKT9] | 1.36 | 2.28 | 1.92 | 3
3 | FTCEICGASFTQKGNLLRHIKL [46F_47T_49E_50I_52G_53A_54S_55F_67L_, Q9UKT9] | 2.27 | 3.03 | 2.5 | 3
4 | FNCEICGASFTQKGNLLRHIKL [46F_47N_49E_50I_52G_53A_54S_55F_67L_, Q9UKT9] | 3.43 | 1.63 | 0.778 | 0.457
5 | FECEICGASFTQKGNLLRHIKL [46F_47E_49E_50I_52G_53A_54S_55F_67L_, Q9UKT9] | 2.12 | -0.516 | 1.74 | 2.43
6 | FACEICGASFTQKGNLLRHIKL [46F_47A_49E_50I_52G_53A_54S_55F_67L_, Q9UKT9] | 3.67 | 2.8 | 0.948 | 1.06
7 | FFCEICGHSFTQKGNLLRHIKL [46F_47F_49E_50I_52G_53H_54S_55F_67L_, Q9UKT9] | -2.6 | -2.19 | -2.73 | -2.65
8 | FLCEICGASFTQKGNLLRHIKL [46F_47L_49E_50I_52G_53A_54S_55F_67L_, Q9UKT9] | 1.8 | -0.0236 | 1.14 | 1.42
9 | FFCEICGASFTQKGNLLRHIKL [46F_47F_49E_50I_52G_53A_54S_55F_67L_, Q9UKT9] | 3.6 | 3.72 | 2.31 | 1.63
10 | FRCEICGASFTQKGNLLRHIKL [46F_47R_49E_50I_52G_53A_54S_55F_67L_, Q9UKT9] | 2.38 | 1.52 | 2.01 | 2.12
11 | FICEICGASFTQKGNLLRHIKL [46F_47I_49E_50I_52G_53A_54S_55F_67L_, Q9UKT9] | 0.541 | 2.73 | 2.39 | 2.95
12 | FWCEICGASFTQKGNLLRHIKL [46F_47W_49E_50I_52G_53A_54S_55F_67L_, Q9UKT9] | 3.83 | 3.81 | 2.56 | 1.42
